# Screening data (PubChem)
# LT uptake inh: anthrax lethal toxin internalization inhibition; Cells, anthrax lethal toxin internalization, FRET ratio (460/530); Potency, µM (top dose mostly 40 µM), most hits filed as inhibitors; actives 0.67% (n = 70,000); further: nearly all actives have a fitted effect of over 50% in size
# AmpC det inh: blocks E. coli AmpC beta-lactamase in presence of detergent; P00811; purified AmpC, nitrocefin hydrolysis with detergent; Potency, µM (highest dose often 28.7 µM); actives 0.09% (n = 71,000); active means well fitted curve in the direction sought with a large enough effect; inconclusive means small, poorly fitted or top-dose-only effect
# Target sequence (P00811 whole entry, looked up): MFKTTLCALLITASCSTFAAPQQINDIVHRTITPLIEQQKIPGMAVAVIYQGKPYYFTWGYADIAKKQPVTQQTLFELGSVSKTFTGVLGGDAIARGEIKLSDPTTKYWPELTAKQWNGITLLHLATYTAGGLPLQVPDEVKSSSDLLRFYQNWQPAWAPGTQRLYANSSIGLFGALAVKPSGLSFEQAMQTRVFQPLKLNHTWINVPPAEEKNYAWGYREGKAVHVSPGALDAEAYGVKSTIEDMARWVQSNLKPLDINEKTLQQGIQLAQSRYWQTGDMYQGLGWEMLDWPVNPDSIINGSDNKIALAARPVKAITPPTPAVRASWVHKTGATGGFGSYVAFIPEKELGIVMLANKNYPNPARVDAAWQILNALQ
#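 E. coli AmpC (5.3 nM) in 20 mM phosphate pH 7.0 with 0.01% Triton X-100, preincubated 15 min RT with compound; nitrocefin (2 uL of 800 uM stock) hydrolysis followed by 480 nm absorbance every 20 s over 4 min.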
# AmpC inh no det: inhibitors of E. coli AmpC beta-lactamase without detergent. actives 1.8% (n = 71,000). Potency, µM (top dose mostly 28.7 µM). P00811. AmpC nitrocefin hydrolysis, absorbance 480 nm, no detergent
#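 Enzyme, pH 7.0 phosphate. Compound titrations were pre-incubated with AmpC for 15 min at room temperature before nitrocefin (stock 800 uM) addition; product formation was recorded at 480 nm every 20 s for 4 min.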
# Prx2 Sm inh: blocks S. mansoni peroxiredoxin 2 enzymatic activity; S. mansoni Prx2 activity coupled to TGR/GSH (TGR is thioredoxin glutathione reductase), NADPH fluorescence loss, qHTS; Potency, µM; actives 0.07% (n = 65,000); AID 448
#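 Enzyme mix: 100 uM NADPH, 25 nM TGR, 700 uM GSH, 50 nM Prx2 in 100 mM phosphate pH 7.4, 10 mM EDTA, 0.01% Tween-20. 15 min RT with compound; NADPH/GSH added, H2O2 starts reaction; NADPH fluorescence read 8 min.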
# A number is an active result; n = inactive; u = inconclusive; x = no result given; [ ] = another dose, or the depositor's remark. A selection: hits, their analogues and other compounds. The true share with any hit is near 2.4%. Unless noted, the call rests on the fitted dose curve.
SMILES,LT uptake inh,AmpC det inh,AmpC inh no det,Prx2 Sm inh
CCCOc1cccc(C(=O)Nc2cccc(NC(=O)c3ccco3)c2)c1,5µM,n,n,x
CCCC(c1cc(C(C)(C)C)c(O)cc1C)c1cc(C(C)(C)C)c(O)cc1C,u,n[5.75 µM],4µM[single pt active],n
CCOC(=O)C1[C@H]2C(=O)N(C(C)c3ccc(OC)cc3)C[C@]23C=C[C@H]1O3 (stereo partly specified),u,n,n,n
C=CC1CO1 (stereo unspecified),n,n,n,x
COc1ccc2c3c([nH]c2c1)C(C)=NCC3,u,n,n,n
CCOC(=O)CCN1C(=O)[C@H]2[C@H]3[C@H](O)[C@H](O)C/C(=N/OCc4ccccc4)[C@H]3CC[C@@H]2C1=O,n[8 µM],x,x,x
CCOC(=O)c1cccc(NC(=O)CN2C(=O)C3C4C=CC(C4)C3C2=O)c1 (stereo unspecified),n,n,n,n
CC(C)C1=CC2=CC[C@H]3[C@@](C)(CCC[C@]3(C)C(=O)O)[C@@H]2CC1,u,n,n,n
N#Cc1cccc(NC(=O)N2CC[C@@]3(CCCN(C(=O)c4cc(C(F)(F)F)cc(C(F)(F)F)c4)C3)C2)c1,n,n,n,n
CC(=O)C1=C(C)Nc2ncnn2C1c1cccc(OCc2ccccc2)c1 (stereo unspecified),n,n,4µM[single pt active],n
O=C(Nc1ccc(S(=O)(=O)N2CCc3ccccc32)cc1)c1ccco1,n,n,n,n
Cc1nc2cc(-c3cccc(F)c3)nn2c(C)c1CCC(=O)N1CCN(c2ccccn2)CC1,n,n,4µM[single pt active],n
CNc1ccc2oc(C[C@@H]3O[C@@]4(CC[C@H]3C)O[C@@H]([C@@H](C)C(=O)c3ccc[nH]3)[C@@H](C)C[C@H]4C)nc2c1C(=O)O,u,n,n,n
N[C@H](C(=O)N[C@@H]1C(=O)N2C(C(=O)O)=C(Cl)CS[C@@H]12)c1ccccc1,n[3.58 µM],n,n,n
COc1ccccc1N1CCN(CCCNC(=O)Nc2ccccc2)CC1,x,n,n,n
COc1ccc(NC(=O)NCCCN2CCc3ccccc3C2)cc1,n,n,4µM[single pt active],n
COc1ncc2nc(-c3cc(F)cc(F)c3)c(=O)n(CCc3ccccc3)c2n1,u,n,n,n
CCCC(=O)c1ccc(N2CCN(C(=O)c3ccccc3Br)CC2)c(F)c1,13µM,n,n,n
C=C(C)C(=O)OC,x,n,n,x
NC(=O)CN1CCN(C(=O)Nc2ccccc2)CC1,n,n,4µM[single pt active],n
CCOC(=O)c1c(-c2ccccc2)c(C(C)=O)c(=O)n(C)c1C,n,n,3.98µM[single pt active],n
Nc1ncnc2c1ncn2[C@@H]1O[C@@H](COP(=O)(O)OP(=O)(O)OP(=O)(O)OP(=O)(O)OC[C@@H]2O[C@@H](n3cnc4c(N)ncnc43)[C@@H](O)[C@H]2O)[C@H](O)[C@@H]1O,u,n,n,n
CCOc1ccccc1CNC(=O)c1cc2occc2n1C,n,u,10µM[single pt active],n
N#Cc1cccc(-c2cc(NCc3ccccc3)ncn2)c1,n,n,n,n
Cc1cccc(NC(=O)NCCN2C(=O)C3C4C=CC(C4)C3C2=O)c1 (stereo unspecified),n,n,3.98µM[single pt active],n
SMILES,LT uptake inh,AmpC det inh,AmpC inh no det,Prx2 Sm inh
Oc1ccc2c3c1O[C@H]1c4[nH]c5ccccc5c4C[C@]4(O)[C@H](C2)N(CC2CC2)CC[C@@]314,u,n,n,n
O=C(NCCCN1CCN(c2ccccc2F)CC1)C1CCCN(S(=O)(=O)c2cnc[nH]2)C1 (stereo unspecified),n,n,4µM[single pt active],x
C=CC[C@@H]1C=C[C@@H](O/N=C(/C)CCC(=O)OC[C@@H]2O[C@H](c3ccccc3)C=C[C@@H]2Oc2ccc(OC)cc2)[C@@H](CO)O1,n[8 µM],x,x,x
N#Cc1nc(-c2cccc3ccccc23)oc1NCCN1CCOCC1,u,n,n,n
O=C1c2ccccc2C(Nc2ccc3c(c2)OCCO3)N1Cc1ccc2c(c1)OCO2 (stereo unspecified),u,n,4µM[single pt active],n
O=S(=O)(c1ccc(F)cc1)N1CCC(N2CCCC2)CC1,u,n,4µM[single pt active],n
CC(C)(C)c1cc(C(=O)/C=C/c2ccc(C(=O)O)cc2)cc(C(C)(C)C)c1,13µM,x,x,x
Cc1nn(-c2ccccc2)c2sc(C(=O)N(CC(=O)NC(C)(C)C)Cc3ccco3)cc12,13µM,n,n,n
c1ccc2c(c1)CCC[C@H]2C1=NCCN1,n,n,n,n
COc1ccc(C(C)(C)C)cc1NC(=O)Nc1ccc2c(c1)OCO2,10µM,n,n,n
O=C(c1ccncc1)N1CCC2(CCCN(c3ncccn3)C2)CC1,n,n,n,n
Cc1cc(C)nc(NS(=O)(=O)c2ccc(NC(=O)Cn3c(=O)oc4ccccc43)cc2)n1,n,n,3.98µM[single pt active],n
Nc1ccccc1O.O.O=C(O)[C@H]1[O][Sb][O][C@H]1C(=O)O,u,n[5.75 µM],n[5.75 µM],0.22
Cc1n[nH]c(C)c1S(=O)(=O)N(CC(=O)N1CCc2ccccc21)c1ccc(C(C)C)cc1,n,n,4µM[single pt active],n
CCOC(=O)CN1C(=O)c2ccccc2C1=O,n,n,n,n
Cn1nnnc1SCC1=C(C(=O)O)N2C(=O)[C@@H](NC(=O)[C@@H](O)c3ccccc3)[C@@H]2SC1,n[3.58 µM],n,n,n
O=C(CSc1nnc2scc(-c3ccccc3)n12)NCc1ccc2c(c1)OCO2,n,n,n,n
O=C(NCc1ccccc1)c1noc2c1CCCC2,n,n,n,n
CCCN(CCC)CCCNC(=O)c1cc2cc3ccc(OC)cc3nc2o1,u,n,n,n
O=C(Cn1c(=O)oc2cc(S(=O)(=O)N3CCCCCC3)ccc21)NC1CCCCCCC1,n,n,3.98µM[single pt active],n
O=C1Nc2ccccc2C2(CCN(CCc3ccc(C(F)(F)F)cc3)CC2)O1,10µM,x,x,x
CCN1CCN(Cc2ccc(NC(=O)Nc3ccccc3OC)cc2)CC1,u,n,4µM[single pt active],n
Oc1c(Cl)ccc(Cl)c1Cl,n,n,n,x
CC(=O)[C@H]([C@@H](c1ccccc1)N1CCOCC1)N1CCOCC1,n[8 µM],n[5.75 µM],n[5.75 µM],n
CC(C)CC(NS(=O)(=O)c1ccc2c(c1)oc(=O)n2C)C(=O)NCc1cccnc1 (stereo unspecified),n,n,4µM[single pt active],n
SMILES,LT uptake inh,AmpC det inh,AmpC inh no det,Prx2 Sm inh
CCOCC(=O)Nc1ccc2c(c1)OCCO2,n,n,n,n
CCCCn1c(NCc2ccccc2O)nc2ccccc21,n,n,4µM[single pt active],n
CCOC(=O)N1CCC(NC(=O)Cn2nc(-c3ccccc3)ccc2=O)CC1,u,n,n,n
Cc1nc2ccccc2c2oc(C(=O)N3CCc4ccccc4C3)cc12,10µM,n,n,n
O=c1c(CCc2ccccc2)nc2cnc(N3CCNCC3)nc2n1-c1ccccc1,u,n,n,n
COc1ccc(NC(=O)N2CCCC3(CCN(C(=O)c4cccn4C)CC3)C2)cc1,u,n,n,n
O=C(O)/C=C(/C(=O)O)[C@]12CCN3CC4=CCO[C@@H]5CC(=O)N[C@@H]1[C@H]5[C@H]4C[C@H]32,n[8 µM],n[5.75 µM],n[5.75 µM],n
Fc1ccc(OCc2nc(-c3ccc(Br)o3)no2)c(F)c1,u,n,2.5µM[single pt active],n
CSc1nc(N)c(C#N)c(-c2ccc(Cl)cc2)c1C#N,u,n,u,n
Cc1ccc(S(=O)(=O)n2nc(C)c(Br)c2C)c(C)c1C,13µM,n,n,n
CCCn1c(NCc2cc(C)ccc2O)nc2ccccc21,n,n,n,x
